From article PMC4336329 (PLoS ONE, 2015)
Among all 310,000 compounds or so, about 14,000 (4.5%) showed an effect of 50% or more. Effects have a minus sign here. The list comes from a sample in which strong results are over-represented; it also holds similar structures and randomly drawn compounds.

What follows are molecules tested against human ether-à-go-go-related gene (hERG) potassium channel (human, UniProt Q12809) (assay: primary screen, population patch clamp on CHO cells stably expressing hERG; higher = less effect of the substance).
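Further: peak tail current of the secondary pulse compared with the same well before compound.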

Sequence of human ether-à-go-go-related gene (hERG) potassium channel (Q12809 whole entry, looked up): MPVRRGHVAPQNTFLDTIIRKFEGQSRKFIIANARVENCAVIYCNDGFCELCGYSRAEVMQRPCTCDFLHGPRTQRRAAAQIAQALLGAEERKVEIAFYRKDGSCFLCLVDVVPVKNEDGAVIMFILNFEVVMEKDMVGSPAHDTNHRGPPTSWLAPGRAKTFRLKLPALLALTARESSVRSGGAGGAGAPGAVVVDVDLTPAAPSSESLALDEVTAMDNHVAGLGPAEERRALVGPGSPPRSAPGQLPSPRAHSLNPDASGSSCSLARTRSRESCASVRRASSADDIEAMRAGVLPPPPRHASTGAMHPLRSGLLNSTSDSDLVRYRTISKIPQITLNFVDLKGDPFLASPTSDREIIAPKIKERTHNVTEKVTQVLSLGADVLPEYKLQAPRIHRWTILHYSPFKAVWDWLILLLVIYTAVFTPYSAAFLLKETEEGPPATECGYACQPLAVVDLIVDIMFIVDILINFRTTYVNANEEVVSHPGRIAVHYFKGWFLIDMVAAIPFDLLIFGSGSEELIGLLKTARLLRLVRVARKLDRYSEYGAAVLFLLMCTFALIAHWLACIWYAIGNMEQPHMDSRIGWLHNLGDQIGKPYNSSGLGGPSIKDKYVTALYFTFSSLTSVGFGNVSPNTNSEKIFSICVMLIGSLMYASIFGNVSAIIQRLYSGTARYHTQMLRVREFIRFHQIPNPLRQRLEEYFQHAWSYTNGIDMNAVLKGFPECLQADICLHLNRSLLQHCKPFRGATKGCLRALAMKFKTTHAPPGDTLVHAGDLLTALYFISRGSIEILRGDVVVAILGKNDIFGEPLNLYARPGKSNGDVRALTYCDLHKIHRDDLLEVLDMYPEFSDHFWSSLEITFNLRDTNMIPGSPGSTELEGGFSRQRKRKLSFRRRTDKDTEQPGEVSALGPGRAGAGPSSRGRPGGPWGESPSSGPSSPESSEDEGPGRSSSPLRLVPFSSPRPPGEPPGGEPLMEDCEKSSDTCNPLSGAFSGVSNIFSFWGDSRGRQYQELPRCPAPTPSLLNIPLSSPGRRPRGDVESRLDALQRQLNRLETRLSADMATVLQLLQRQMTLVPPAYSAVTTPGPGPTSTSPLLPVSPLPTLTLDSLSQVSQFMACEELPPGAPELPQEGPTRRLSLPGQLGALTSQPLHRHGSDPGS

SMILES	hERG current change (%, negative = inhibition) at 10uM
O=C(CC1C(=O)NCCN1Cc1ccoc1)NCCc1ccc(Cl)cc1 (stereo not drawn)	-53.7%
Cn1c(=O)[nH]c(=O)c2c1nc(CN1CCN(c3ccccc3F)CC1)n2CCCc1ccccc1	-33.7%
COC(=O)c1ccccc1C(=O)N1CCCC(CNC(=O)c2ccc(F)cc2)C1 (stereo not drawn)	11.2%
COc1ccc(CCC(C)NCC(C)c2ccccc2)cc1 (stereo not drawn)	-48.3%
O=C(NCc1cccnc1)c1cc2nc(-c3ccc4c(c3)OCO4)cc(C(F)(F)F)n2n1	3.07%
CCOC(=O)C1CCN(C(=O)C2CCN(S(=O)(=O)CC)CC2)CC1	-2.7%
Cc1ccc(C(=O)NCCn2cc(SCC(=O)Nc3nnc(C)s3)c3ccccc32)cc1	-3.05%
COCCN=c1scc(-c2cccs2)n1/N=C(\C)c1ccco1	-2.51%
Cl.c1cc(CNC23CC4CC(CC(C4)C2)C3)ccn1	-20.2%
CN1C(C(=O)NCc2ccco2)CC2Cn3c(nc4ccccc43)C21 (stereo not drawn)	10.3%
Clc1ccc(-c2nc3nc4ccccc4nc3n2Cc2ccco2)cc1	-12.3%
Cc1cc(N2CCN(c3cccc(C(F)(F)F)c3)CC2)n2nc(C)nc2n1	-61.9%
Cn1ncc2c(Nc3cccc([N+](=O)[O-])c3)ncnc21	7.09%
O=C(Nc1ccc(CN2CCOCC2)cc1)c1ccc(Br)o1	1.56%
Cc1ccccc1NC(=O)c1ccc(CN2CCc3ccccc3C2)cc1	-16.4%
COc1ccc(CNC(=O)C2CCN(C(=O)[C@@H]3Cc4ccccc4CN3)CC2)cc1	-24.8%
CCOc1ccc(-c2n[nH]c(C)c2-c2ccccn2)c(O)c1	13.6%
CN1CCN(c2ccc(NC(=O)COc3ccccc3Cl)cc2)CC1	-29.2%
Cc1cccn2c(=O)c3cc(S(=O)(=O)c4ccccc4)c(=N)n(Cc4cccnc4)c3nc12	-66.1%
O=c1ccc2cc(S(=O)(=O)Nc3ccc(Br)cc3)ccc2o1	5.32%
Cc1sc2cc3c(c(C(=O)c4ccccc4)[n+]2c1C)-c1cccc2cccc-3c12.[Br-]	-77.1%
CC1OC(OCC2OC(Oc3c(-c4ccc(O)cc4)oc4cc(O)cc(O)c4c3=O)C(O)C(O)C2O)C(O)C(O)C1O (stereo not drawn)	13.7%
CCOC(=O)c1c(-c2ccc(C)o2)csc1NC(=O)COC(=O)c1cccs1	-12%
CC1CCN(S(=O)(=O)c2ccc3ncn(CC(=O)N(C)C4CCCCC4)c(=O)c3c2)CC1	-22.2%
COCCn1c(CN2CCN(c3ccccc3)CC2)nc2c1c(=O)n(C)c(=O)n2C	-13.8%
CN1CCN(C(=O)/C(=C/c2cccc([N+](=O)[O-])c2)NC(=O)c2ccccc2)CC1	-72.6%
COc1ccc(CNc2ncc(-c3ccc(Cl)cc3)n2C)c(OC)c1OC.O=C(O)C(=O)O	-47%

SMILES	hERG current change (%, negative = inhibition) at 10uM
CC(=O)c1ccc(N2CCN(CC(O)COC(c3ccccc3)c3ccccc3C)CC2)cc1 (stereo not drawn)	-41%
CC(C)(O)CC[C@@H](O)[C@](C)(O)C1CC[C@@]2(O)C3=CC(=O)[C@]4(O)C[C@@H](O)[C@@H](O)C[C@]4(C)C3CC[C@]12C (stereo partly drawn)	30.1%
O=C(NCC(c1cccnc1)N1CCN(c2ccc(F)cc2)CC1)c1cccc(Cl)c1 (stereo not drawn)	-66.2%
COCCn1c(SCCOc2ccccc2)nc2ccccc2c1=O	-6.1%
Cc1ccc(C(=O)COC(=O)c2nc3nccc(C)n3n2)c(C)c1	-7.14%
c1ccc(-n2ncc3c(NCCCN4CCOCC4)ncnc32)cc1	-11%
COc1ccccc1-c1nnc(SCC(=O)NC2CCS(=O)(=O)C2)n1CCc1ccccc1 (stereo not drawn)	8.05%
O=C(C1CC(=O)N(c2ccc3c(c2)OCCO3)C1)N1CCN(Cc2ccccc2)CC1 (stereo not drawn)	0.404%
Cl.OC(CN1C2=NCCN2c2ccccc21)c1ccc2c(c1)OCO2 (stereo not drawn)	-63.6%
COc1ccc(CC(=O)N/N=C/c2ccc(-c3cccc(C(=O)O)c3)o2)cc1OC	3.33%
COc1ccc(CN2CCCC(C(=O)N(C)Cc3ccccc3)C2)cc1OC.O=C(O)C(=O)O (stereo not drawn)	-71.1%
COc1ccc(OCC(=O)N2CCC(n3nccc3NC(=O)C3CC3)CC2)cc1	1.44%
Cc1nc2ccccc2n1Cc1ccccc1	15.8%
CC12CC3CC(C)(C1)CC(NCc1ccncc1)(C3)C2.Cl	-58.7%
CN(C)c1ccc(/C=N/NC(=O)CCCO)cc1	24.4%
COc1ccc(C(=O)/C=C2\NCCc3cc(OC)c(OC)cc32)cc1OC	11.6%
COc1ccc(Nc2nc(NCc3ccco3)nc(N/N=C/c3ccccc3F)n2)cc1	-12.3%
O=C(O)Cn1c(=O)n(Cc2ccccc2)c2ccccc21	23.4%
COCC1CCCN(Cc2nc(C(c3ccccc3)c3ccccc3)no2)C1 (stereo not drawn)	-19.6%
Cc1cccc(OCC(O)CN2CCN(C3CCCCC3)CC2)c1.Cl (stereo not drawn)	-50.3%
COc1cccc(N2CCN(CC(=O)Nc3ccccc3C(=O)NCc3ccccc3)CC2)c1	-60.9%
COc1ccccc1NC(=O)COc1ccc(Br)cc1CO	-4.58%
COC(=O)c1sccc1NC(=O)Nc1ccc(OC)cc1OC	-20.3%
O=C(C1CCN(C2CCN(Cc3ccc4c(c3)CCO4)CC2)CC1)N1CCCC1	-43%
NC(=O)C(c1ccccc1)c1ccc(C(=O)c2ccccc2)cc1 (stereo not drawn)	3.08%
CCN1C(=O)C(CC(=O)Nc2ccc(OC)cc2)N(CCc2ccc(F)cc2)C1=S (stereo not drawn)	-6.48%
COc1ccc(-n2c(SC3CCOC3=O)nc3ccccc3c2=O)cc1OC (stereo not drawn)	-4.64%
